Experimental data from ChEMBL document CHEMBL4296182, “CO-ADD screening of NIH NCI Diversity Set V”.
For part of these data: Measured potencies and affinities stand elsewhere.

What was measured:
Staphylococcus aureus = assay: Antibacterial activity against Staphylococcus aureus MRSA ATCC 43300 (CO-ADD:GP_020); MIC in CAMBH media using NBS plates, by Resazurin F(560/590); format: functional; details: Concentration 20 uM, ASSAY_TEST Inhibition of Bacterial Growth, detection method Resazurin, Fluorescence (ex560/em590), MEDIA CAMHB, plate type 384well, CORNING #3640, time 18 hr
Acinetobacter baumannii = assay: Antibacterial activity against Acinetobacter baumannii ATCC 19606 (CO-ADD:GN_034); MIC in CAMBH media using NBS plates, by Resazurin F(560/590); format: functional; details: Concentration 20 uM, ASSAY_TEST Inhibition of Bacterial Growth, detection method Resazurin, Fluorescence (ex560/em590), MEDIA CAMHB, plate type 384well, CORNING #3640, time 18 hr
Escherichia coli = assay: Antibacterial activity against Escherichia coli ATCC 25922 (CO-ADD:GN_001); MIC in CAMBH media using NBS plates, by Resazurin F(560/590); format: functional; details: Concentration 20 uM, ASSAY_TEST Inhibition of Bacterial Growth, detection method Resazurin, Fluorescence (ex560/em590), MEDIA CAMHB, plate type 384well, CORNING #3640, time 18 hr
Klebsiella pneumoniae = details: Concentration 20 uM; ASSAY_TEST Inhibition of Bacterial Growth; detection method Absorption (OD600); MEDIA CAMHB; plate type 384well; NBS; CORNING #3640; time 18 hr
Candida albicans = details: 20 µM
Cryptococcus neoformans = details: Concentration 20 uM; ASSAY_TEST Inhibition of Fungal Growth; detection method Resazurin; Absorption (OD600-OD570); plate type 384well; NBS; CORNING #3640

SMILES	Inhibition (Staphylococcus aureus)	Inhibition (Acinetobacter baumannii)	Inhibition (Escherichia coli)	Inhibition (Klebsiella pneumoniae)	Inhibition (Candida albicans)	Inhibition (Cryptococcus neoformans)
OC(COc1cccc2ccccc12)CN1CCN(c2ccccc2Cl)CC1 (stereo not given)	-4.97%	8.91%	-13.55%	3.22%	3.81%	-4.59%
Nn1c(Cc2ccccc2)nnc1Cc1ccccc1	7.31%	16.12%	-0.96%	11.84%	2.51%	-5.12%
O=C1c2ccccc2C2=C3C(O)=NN=C3CCN12	13.67%	14.87%	4.79%	9.82%	5.2%	-1.84%
O=C1C(Br)=Cc2cccc3cccc1c23	13.47%	-14.96%	6.58%	7.6%	32.2%	12.78%
COC(=O)c1cc2c(n1S(=O)(=O)c1ccc(C)cc1)C(=O)C(=O)c1[nH]cc(C(=O)OCc3ccccc3)c1-2	12.8%	-9.93%	4.92%	10.02%	-2.87%	-5.89%
Nc1ccc(C(=O)Nc2ccc(NC(=O)c3ccco3)c(O)c2)cc1	1%	0.24%	0.6%	17.4%	3.85%	-8.99%
N#C/C(=C\c1ccc[nH]1)C(=O)c1ccccc1	9.96%	7.21%	0.79%	8.89%	10.3%	-7.32%
S=C1SCN(CCc2ccccc2)CN1CCc1ccccc1	-3.89%	1.92%	3.19%	4.28%	31.3%	-3.46%
Cc1cc(O)c(-c2cc(O)c(C)cc2O)cc1O	5.49%	-9.17%	6.61%	0.01%	5.95%	17.06%
CCCCNC(=O)Nc1ccccc1CC	14.67%	10.42%	0.25%	11.35%	3.55%	-6.96%
NNC(=O)c1nnsc1-c1csnn1	-28.09%	0.78%	-18.51%	1.34%	13.6%	15.04%
Oc1ccc(/N=N/c2ccccc2)c(O)c1/N=N/c1ccccc1	-22.17%	3.79%	-20.22%	-6.85%	8.07%	33.55%
COc1ccc(N/C=C2\C(=O)CCc3c2oc2cc(Cl)c(O)c(Cl)c32)cc1	7.05%	-14.01%	13.43%	4.7%	3.38%	-7.04%
O=C1COc2cccnc2N1	8.1%	-14.05%	0.48%	27.65%	4.29%	-2.63%
CC(=O)C1C=CC(C)(C(=O)O)C2C=C(C)C(=O)C(C)(O)C12 (stereo not given)	4.72%	16.27%	8.25%	21.21%	1.75%	-4.78%
CCCOc1ccc(-c2nc(-c3ccc(N)cc3)cs2)cc1	6.42%	13.93%	2.89%	4.45%	5.55%	-3.2%
O=C(CN1CCCC1)Nc1nc(-c2ccc(Cl)cc2)cs1	-2.74%	10.5%	-10.54%	13.35%	4.21%	-1.35%
CSC1=NC=C(C#N)C2=NC(c3ccc(Cl)cc3)NN12 (stereo not given)	-1.38%	5.14%	-2.57%	11.21%	1.44%	39.9%
CC(C)(C)c1ccc(OCC(=O)O)cc1	4.22%	-1%	10.46%	8.68%	8.84%	-1.59%
O=[N+]([O-])c1cccnc1Oc1cc(Cl)c(Cl)cc1Cl	13.29%	1.57%	1.62%	4.9%	1.25%	-4.41%
CS(=O)(=O)Nc1nc2ccccc2[nH]1	10.98%	4.83%	-1.14%	15.79%	3.39%	-3.84%
COc1ccc(CC(=O)c2ccc(O)cc2O)cc1 [ONONETIN]	1.4%	4.43%	2.27%	20.95%	17.6%	-13.72%
O=C1c2cccc(Sc3ccccc3)c2C(=O)c2c(Sc3ccccc3)cccc21	13.79%	-8.62%	22.23%	3.23%	0.05%	-7.69%
COc1ccc2c(c1)CCCN2C(=N)Nc1ccc(Cl)cc1	-10.2%	2.99%	-14.68%	7.66%	3.95%	6.87%
Nc1ccc(/N=N/c2ccccc2)c2ccccc12	1.47%	-18.91%	11.66%	8.12%	1.76%	-16.64%

SMILES	Inhibition (Staphylococcus aureus)	Inhibition (Acinetobacter baumannii)	Inhibition (Escherichia coli)	Inhibition (Klebsiella pneumoniae)	Inhibition (Candida albicans)	Inhibition (Cryptococcus neoformans)
O=C1c2cccc(Oc3ccccc3)c2C(=O)c2cccc(Oc3ccccc3)c21	12.36%	6.18%	-1.53%	10.6%	2.19%	-5.27%
Nc1ncnc2c1ncn2C1OC(CO)C(O)C1N (stereo not given)	-5.5%	-14.65%	5.58%	3.14%	-0.11%	-5.11%
CC(=O)c1cc2c(cc1C)CCCC2(C)C	18.6%	-15.87%	11.58%	0.53%	-0.44%	-7.49%
Cn1c(=O)c2c(nc(Cc3ccccc3)n2C)n(C)c1=O	3.97%	12.97%	-5.53%	15.33%	4.11%	-7.23%
Nc1ccc(C(=O)c2cccs2)cn1	33.76%	0%	26.4%	9.25%	8.82%	-0.14%
COC1OC2COC(c3ccccc3)OC2C(=O)C1NC(=O)c1ccccc1 (stereo not given)	8.72%	4.09%	10.65%	10.3%	2.12%	-18.55%
CC1=CC(=O)Nc2cncnc2N1	4.06%	-8.47%	8.98%	13.83%	0.16%	0.91%
COc1cc2c(=O)n3c4c(cccc4c2cc1OC)CC3	9.4%	-8.34%	13.88%	1.26%	1.37%	-14.32%
CCOC(=O)c1c(C)oc(C)c(C(=O)OCC)c1=O	10.05%	8.54%	-0.85%	10.69%	0.83%	-7.36%
CCOC(=O)CCC1(C(=O)OC)C(=O)CCCCC/C=C/1C(=O)OC (stereo not given)	9.69%	9.62%	-17.88%	8.19%	7.46%	18.91%
O=c1nc2onnc2c(/C=N\O)[nH]1	11.4%	-9.04%	10.25%	15.41%	-0.67%	-3.06%
Nc1ccc(/C=C/c2ccc3ncccc3c2)cc1	-2.75%	-9.02%	3.29%	1.77%	2.51%	-10.25%
O=c1ccn2c(n1)SC(c1ccccc1)C2 (stereo not given)	9.54%	7.52%	0.87%	5.49%	4.6%	-10.89%
CCOC(=O)Cc1cc(O)c2cc(C)ccc2n1	11.68%	-4.86%	11.33%	2.93%	-1.04%	-11.29%
Cc1cc(=O)n2nc(-c3ccc(C(C)(C)C)cc3)cc2[nH]1	15.3%	0.45%	6.17%	14.85%	4.49%	-5.87%
OCc1cc(O)c(CO)nn1	-17.8%	-1.67%	-7.33%	4.1%	-0.36%	1.1%
COc1ccc2nc(-c3ccc(Cl)cc3)cc(C(=O)O)c2c1	-2.13%	-6.37%	6.47%	11.49%	35.6%	-9.35%
c1ccc(-c2nc3ccccc3s2)nc1	11.77%	-14.54%	6.85%	18.93%	0.91%	-15.52%
CCOC(=O)C1CC(=O)c2cc(OC)c(OC)cc2C1 (stereo not given)	-2.55%	9.78%	7.27%	13.25%	3.32%	-12.53%
CC(=O)Nc1c(C)cc(OCC(=O)O)cc1C	2.34%	-5.79%	3.28%	20.93%	1.74%	-9.89%
Cn1c(=O)c2c(nc(OCCc3ccccc3)n2C)n(C)c1=O	6.63%	-9.02%	8.83%	12.12%	3.96%	-6.56%
O=C(O)CSc1ccc(NC(=O)Nc2ccccc2F)cc1	18.21%	6.88%	2.53%	17.8%	-1.57%	-6.03%
CCOC(=O)c1ccc(NC(=O)Oc2cc(C)c(Cl)cc2C(C)C)cc1	20.21%	9.47%	4.16%	12.01%	4.36%	-1.17%
CCCOc1nc2c(c(=O)n(C)c(=O)n2C)n1C	17.4%	10%	3.82%	-6.25%	1.36%	-4.51%
O=C(c1cccnc1)N1CCN(c2ccccc2Cl)CC1	7.8%	-13.63%	10.26%	11.81%	2.66%	-13.57%
